From article PMC12136788 come the findings set out here.

Where a chain is given by its changes, count along the chain named. Whole data set: some 5,800 sequences, median “enrichment r” near 0.54, cut for the highest 2% near 16. Shown is part of a subset that was picked to be rich in the highest values.

B1: chr12:66123492:66123593:-|3pUTR|ENSG00000139233|msi1|FALSE|unique (ssRNA)
RNA: GGGAGUUCUACAGUCCGACGAUCAUGCUACCCAAUAUCCAGUUAUAAUCAGGCCUCAACGUUCUGUCAGGUAUUAAUAUGGUUAGAAUUGUUCUUACAACUGGUAAUUAUAGUCAAUAGAGAUAAAACAGAUGAUGUACUGACCAACAGAGGAUUGAGCAUCA
B2: ENSG00000154556:stop:overlap|stop_codon|ENSG00000154556|stop_codon|NA|stop_codon (ssRNA)
RNA: GGGAGUUCUACAGUCCGACGAUCCUUCUUCCCCAUCAAGAGCAAAAGUUACUCAGGGCUCAACGGCAACCCCUCCAGUGAGUUAGAUUACUGUAGCACUUACAGACAGCACUUGGAUGUCCCUCGGGACUCACCAAGAGCCAUCAACAGAGGAUUGAGCAUCA
B3: chr19:18196783:18197469:-|three_prime_utr|ENSG00000105649|control|control|control (ssRNA)
RNA: GGGAGUUCUACAGUCCGACGAUCACUACCCGGGCCUGACCCGGCCCCUACCAGCCACGGGCACAAGACCCCUGCUCCUGACUUAGCCCGUCACCCUUAUUUAUUAUUGUAGCUAUUUAUUUAUUUAUUGAAGAUGUCCCCCAGCAACAGAGGAUUGAGCAUCA
B4: chr19:38730201:38730298:+|3pUTR|ENSG00000130402|msi1_unk|total|mutant (ssRNA)
RNA: GGGAGUUCUACAGUCCGACGAUCCAGAGAAUUACUAUUUACUUUAUUAACUUACGGAUUUAUUAUAUAAAUAUAUAUUCACCCCGCAACAUAUCUCUGCCGUCUCUCCUGCUCUCAUAAUGAAGACACCGCCGAUUCUCUGCCCAACAGAGGAUUGAGCAUCA
B5: chr3:58425360:58425463:+|3pUTR|ENSG00000168297|unk|FALSE|unique (ssRNA)
RNA: GGGAGUUCUACAGUCCGACGAUCAGACAGCUCCUAGAAACAUUCCUCUUACAGUUCAUUUCUCUAAAGCAUUUUCUGAUUCUUAGAUAACUCCAAUUUUUGCUACCUUUAUCUUAGACAUUAACACUAUAGCCCAAAGCAUAGCAACAGAGGAUUGAGCAUCA
B6: chr11:613205:613595:-|three_prime_utr|ENSG00000185507|control|control|control (ssRNA)
RNA: GGGAGUUCUACAGUCCGACGAUCCUGCACGUUCCUAUACGGCCCCCCAGACCCAGCUGUCCGGGCCACAGACCCCCAGCAGGUAGCAUUCCCCAGCCCUGCCGAGCUCCCGGACCAGAAGCAGCUGCGCUACACGGAGGAACUCAACAGAGGAUUGAGCAUCA
B7: chr7:20410151:20410448:+|3pUTR|ENSG00000105855|msi1|FALSE|unique (ssRNA)
RNA: GGGAGUUCUACAGUCCGACGAUCACUAGUGUCGUUGUAGCACUUUACUGUAAUAUAUAACUUAUUUAGAUCAGCAUAGAAUGUAGAUCCUCUGAAGAGCACUGAUUACACUUUACAGGUACCUGUUAUCCCUACGCUUCCCAGCAACAGAGGAUUGAGCAUCA
B8: chr19:38730201:38730298:+|3pUTR|ENSG00000130402|msi1_unk|FALSE|overlapping (ssRNA)
RNA: B4 RNA with C83U, C84A, C128U, C129A
B9: chr7:20410151:20410448:+|3pUTR|ENSG00000105855|msi1|total|mutant (ssRNA)
RNA: B7 RNA with U26C, A27C, U37C, A38C, U66C, A67C, U76C, A77C, U83C, A84C
B10: chr12:66123492:66123593:-|3pUTR|ENSG00000139233|msi1|total|mutant (ssRNA)
RNA: B1 RNA with U83C, A84C, U110C, A111C, U117C, A118C
B11: chr4:56461171:56461272:+|3pUTR|ENSG00000128050|msi1|FALSE|bound_elsewhere (ssRNA)
RNA: GGGAGUUCUACAGUCCGACGAUCCUUCUGUAACCACAGUGACUACAAGUAGUUCUUUCUCUAUUGAAUUAUUAGGUCCAGAAUAGAAGAUGUCAUUGUACACUUUAUUUCCCUCACACUGUGUUAUGCUCUGAUGUGCUAUGCCAACAGAGGAUUGAGCAUCA
B12: chr16:66721972:66722075:-|3pUTR|ENSG00000135720|unk|FALSE|unique (ssRNA)
RNA: GGGAGUUCUACAGUCCGACGAUCUUUUUAAUUCAGUUUUUUAAAAAAACAAAUGUAUUGUGGCUUCCAGUUACCAGGUUGUCUAGGUAAUGACAGUAAACUGACUGUAGAAUGAUAAUUGUGGUAUAGUGACCAAUAGAUGCCCAACAGAGGAUUGAGCAUCA
B13: ENSG00000115216:stop:overlap|stop_codon|ENSG00000115216|stop_codon|NA|stop_codon (ssRNA)
RNA: GGGAGUUCUACAGUCCGACGAUCACAAGUUCAAUUUUGCCAGGAACAGUACCCUCAACUCAGCCGCUGUCACCGUCUCCUCUUAGAGCUCACUCGGGCCAGGCCCUGAUCUGCGCUGUGGCUGUCCCUGGACGUGCUGCAGCCCAACAGAGGAUUGAGCAUCA
B14: chr11:13729208:13729309:+|3pUTR|ENSG00000197601|unk|FALSE|unique (ssRNA)
RNA: GGGAGUUCUACAGUCCGACGAUCAAAGUUGGUAGAUAUUUGAUUCUUCAUUUUUUGUUUUUUUCAUUAGUUGAAGUGGGUUUUAGUUUUGUUUAAAAUUAUAACCAGCGUAUUUUCACAUCAUUCUGUAAGUUAAAUGAUAUCCAACAGAGGAUUGAGCAUCA
B15: chr17:48622902:48623135:-|CDS|ENSG00000170689|control|control|control (ssRNA)
RNA: GGGAGUUCUACAGUCCGACGAUCUACCAGACGCUGGAGCUAGAGAAGGAGUUUCUGUUCAAUAUGUACCUCACCAGGGACCGUAGGCACGAAGUGGCCAGACUCCUCAAUCUGAGUGAGAGACAAGUCAAAAUCUGGUUUCAGCAACAGAGGAUUGAGCAUCA
B16: chr13:99866285:99866388:+|CDS|ENSG00000125246|unk|FALSE|unique (ssRNA)
RNA: GGGAGUUCUACAGUCCGACGAUCUAUUCUCUACGCCCGGCAAAAGAUUGUUGUCAUAGCGAAAGCCUUUGGUCUCCAAGCCAUAGAUCUGGUGUACAUUGACUUUCGAGAUGGAGCUGGGCUGCUUAGACAGUCACGAGAAGGCAACAGAGGAUUGAGCAUCA
B17: ENSG00000198589:be:win_1301|CDS|ENSG00000198589|bound_else_gene|NA|bound_elsewhere_windowed (ssRNA)
RNA: GGGAGUUCUACAGUCCGACGAUCCAUCUCCUAAGGACAACCCUUCAAUUUUUGUUCAUUCACCACAUGCACUCAUGCUCCAGGAUGUAAAGGCAGUUUUAACACAUUCCAUCCAAAGUGCAAUGCAUUCAAUUGGAGGAGUACCAACAGAGGAUUGAGCAUCA
B18: chr15:59095394:59095499:+|3pUTR|ENSG00000157450|unk|FALSE|unique (ssRNA)
RNA: GGGAGUUCUACAGUCCGACGAUCUAAAUACCAUCCUUAAUACUGGGAACAGAAUACAACCCAUAUAAAUCAGAUGCAGGUGGUAGUCACAUCACCAGAGUGAUCAGUAUAAAUUUUCUUGGUGUAUCCUUUUCCUUUCAACACCAACAGAGGAUUGAGCAUCA
B19: chr1:193029531:193029688:-|CDS|ENSG00000116750|unk|FALSE|unique (ssRNA)
RNA: GGGAGUUCUACAGUCCGACGAUCUUGAUAUCUUCACUUUUAUAUUUUAUAGGUAAUUAAUAAUGCUUGUGCUACUCAAGCCAUAGUGAGUGUGUUACUGAACUGUACCCACCAGGAUGUCCAUUUAGGCGAGACAUUAUCAGACAACAGAGGAUUGAGCAUCA
B20: chrX:115010634:115010735:-|CDS|ENSG00000123496|msi1|FALSE|unique (ssRNA)
RNA: GGGAGUUCUACAGUCCGACGAUCUGGAUCAUCAGAGAACAAGCCUAUCAGAUCCAGUUAUUUCACUUUUCAGCUUCAAAAUAUAGGUGAUGUAAACCAACAAACAACUUCAAAUUCAUUGUUUCUAGUUUAGGCCAUUUACAACAACAGAGGAUUGAGCAUCA
B21: chr1:193029531:193029688:-|CDS|ENSG00000116750|unk|total|mutant (ssRNA)
RNA: B19 RNA with U49C, A50C, U83C, A84C, U125C, A126C
B22: chr7:30424526:30425710:-|three_prime_utr|ENSG00000106100|control|control|control (ssRNA)
RNA: GGGAGUUCUACAGUCCGACGAUCAAACUCCCUAAGUACCCGCUACAAUUCUGCAGAAAAAGAAUGUGUCUUGCGAGCUGUUGUAGUUACAGUAAAUACACUGUGAAGAGACUUUAUUGCCUAUUAUAAUUAUUUUUAUCUGAACAACAGAGGAUUGAGCAUCA

MSI1 full-length, sequence (Q61474 whole entry): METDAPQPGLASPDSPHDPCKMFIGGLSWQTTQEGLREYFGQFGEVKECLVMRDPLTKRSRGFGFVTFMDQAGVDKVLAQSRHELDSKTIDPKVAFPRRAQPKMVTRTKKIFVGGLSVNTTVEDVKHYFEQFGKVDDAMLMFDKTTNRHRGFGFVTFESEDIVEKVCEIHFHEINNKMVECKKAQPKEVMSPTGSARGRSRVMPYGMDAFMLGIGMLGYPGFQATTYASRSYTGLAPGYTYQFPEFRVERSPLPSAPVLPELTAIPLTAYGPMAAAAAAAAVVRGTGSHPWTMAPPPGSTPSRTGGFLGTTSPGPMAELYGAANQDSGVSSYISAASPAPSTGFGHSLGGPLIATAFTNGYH

This experiment addresses MSI1 full-length (mouse, UniProt Q61474 1-362). Description: nsRBNS (natural sequence RNA bind-n-seq); RBNS binding buffer (assumed for nsRBNS): 25 mM Tris pH 7.5, 150 mM KCl, 3 mM MgCl2, 0.01% Triton X-100, 500 ug/ml BSA, 20 U/ml SUPERase-In, 4 C; UNK is unkempt and MSI1 is Musashi-1; names of the RNAs are library labels; protein concentration not given here; high values mean tight binding.
Consider B1, for which the binding signal is 17.7 enrichment R. As for B2, the figure is 0.595 enrichment R; as for B3, 48.8 enrichment R. As for B4, the figure is 5.81 enrichment R; as for B5, 8.08 enrichment R. As for B6, the figure is 0.649 enrichment R; as for B7, 16.1 enrichment R.

Take B8: the binding signal turned out to be 39.3 enrichment R.

In turn, B9 yielded a binding signal of 0.529 enrichment R. The figure for B10 is 0.303 enrichment R. The figure for B11 is 1.03 enrichment R; for B12 it is 9.43 enrichment R; for B13 it is 0.763 enrichment R. As for B14, the figure is 1.97 enrichment R; as for B15, 0.411 enrichment R; as for B16, 0.39 enrichment R. Consider B17, for which the binding signal stood at 0.284 enrichment R. For the molecule B18, the binding signal was found to be 0.744 enrichment R. As for B19, the figure is 30 enrichment R. The figure for B20 is 1.74 enrichment R; for B21 it is 1.15 enrichment R; for B22 it is 3.46 enrichment R.
